Measured values: the supplement of paper PMC11732987, “Enantioselective OTUD7B fragment discovery through chemoproteomics screening and high-throughput optimisation” (Communications Chemistry, 2025)

How the values were obtained:
Experiment in all cases: log2 ratio of Biotin-Ahx-Ub-VS probe labelling (fragment/DMSO); higher = less target engagement (more negative = stronger competition), active = hit call of the paper (q ≤ 0.05, log2 ratio ≤ -1)
Conditions in all cases: compound concentration: 200 uM; treatment time: 3 h
[1] = molecular target: USP34 (UniProt Q70CQ2)
In short: (§1)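 Fragment (200 µM) or vehicle was incubated for 3 h with triplicate HEK293T lysate samples of 495 µg, which were then treated with Biotin-Ahx-Ub-VS at 0.5 µM final for 1 h. Labelled DUBs were enriched on NeutrAvidin, digested with LysC and trypsin, and analysed by diaPASEF LC-MS/MS. Values are average log2 fragment/vehicle ratios from an unpaired t-test on global-median-normalised Spectronaut label-free quantities, using proteins with ≥2 unique peptides.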

[2] = molecular target: T1, USP36 (UniProt Q9P275)
T1 sequence (whole entry): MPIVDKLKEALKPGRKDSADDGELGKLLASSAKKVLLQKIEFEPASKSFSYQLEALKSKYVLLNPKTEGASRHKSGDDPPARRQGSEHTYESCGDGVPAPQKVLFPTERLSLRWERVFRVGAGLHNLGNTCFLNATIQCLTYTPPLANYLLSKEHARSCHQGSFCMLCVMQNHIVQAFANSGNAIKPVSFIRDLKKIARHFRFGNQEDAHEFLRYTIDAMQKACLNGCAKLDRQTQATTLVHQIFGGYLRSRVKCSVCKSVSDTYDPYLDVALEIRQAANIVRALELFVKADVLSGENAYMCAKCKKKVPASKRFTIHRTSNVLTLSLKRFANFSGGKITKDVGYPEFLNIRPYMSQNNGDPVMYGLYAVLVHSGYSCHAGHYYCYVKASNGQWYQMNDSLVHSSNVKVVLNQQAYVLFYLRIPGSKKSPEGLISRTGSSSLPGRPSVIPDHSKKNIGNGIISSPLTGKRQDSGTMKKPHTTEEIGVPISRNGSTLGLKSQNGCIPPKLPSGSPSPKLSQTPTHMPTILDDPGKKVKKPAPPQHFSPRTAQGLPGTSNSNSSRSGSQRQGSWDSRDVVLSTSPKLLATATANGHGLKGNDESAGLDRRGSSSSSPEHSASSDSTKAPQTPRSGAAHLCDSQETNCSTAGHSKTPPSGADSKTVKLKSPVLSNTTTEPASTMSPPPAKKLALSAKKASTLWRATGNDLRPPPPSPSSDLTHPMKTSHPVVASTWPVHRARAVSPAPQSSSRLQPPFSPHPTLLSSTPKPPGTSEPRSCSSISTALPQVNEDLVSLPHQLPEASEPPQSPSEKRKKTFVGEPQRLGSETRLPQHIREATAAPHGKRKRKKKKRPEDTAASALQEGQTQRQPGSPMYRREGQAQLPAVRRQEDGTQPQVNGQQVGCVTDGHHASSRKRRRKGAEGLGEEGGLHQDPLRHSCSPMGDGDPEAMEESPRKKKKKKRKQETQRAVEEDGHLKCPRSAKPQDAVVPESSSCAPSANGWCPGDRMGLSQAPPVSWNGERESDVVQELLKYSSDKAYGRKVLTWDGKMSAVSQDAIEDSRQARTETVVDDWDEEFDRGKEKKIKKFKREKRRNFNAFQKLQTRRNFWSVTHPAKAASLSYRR
In short: as §1

[3] = molecular target: T2, USP38 (UniProt Q8NB14)
T2 sequence (whole entry): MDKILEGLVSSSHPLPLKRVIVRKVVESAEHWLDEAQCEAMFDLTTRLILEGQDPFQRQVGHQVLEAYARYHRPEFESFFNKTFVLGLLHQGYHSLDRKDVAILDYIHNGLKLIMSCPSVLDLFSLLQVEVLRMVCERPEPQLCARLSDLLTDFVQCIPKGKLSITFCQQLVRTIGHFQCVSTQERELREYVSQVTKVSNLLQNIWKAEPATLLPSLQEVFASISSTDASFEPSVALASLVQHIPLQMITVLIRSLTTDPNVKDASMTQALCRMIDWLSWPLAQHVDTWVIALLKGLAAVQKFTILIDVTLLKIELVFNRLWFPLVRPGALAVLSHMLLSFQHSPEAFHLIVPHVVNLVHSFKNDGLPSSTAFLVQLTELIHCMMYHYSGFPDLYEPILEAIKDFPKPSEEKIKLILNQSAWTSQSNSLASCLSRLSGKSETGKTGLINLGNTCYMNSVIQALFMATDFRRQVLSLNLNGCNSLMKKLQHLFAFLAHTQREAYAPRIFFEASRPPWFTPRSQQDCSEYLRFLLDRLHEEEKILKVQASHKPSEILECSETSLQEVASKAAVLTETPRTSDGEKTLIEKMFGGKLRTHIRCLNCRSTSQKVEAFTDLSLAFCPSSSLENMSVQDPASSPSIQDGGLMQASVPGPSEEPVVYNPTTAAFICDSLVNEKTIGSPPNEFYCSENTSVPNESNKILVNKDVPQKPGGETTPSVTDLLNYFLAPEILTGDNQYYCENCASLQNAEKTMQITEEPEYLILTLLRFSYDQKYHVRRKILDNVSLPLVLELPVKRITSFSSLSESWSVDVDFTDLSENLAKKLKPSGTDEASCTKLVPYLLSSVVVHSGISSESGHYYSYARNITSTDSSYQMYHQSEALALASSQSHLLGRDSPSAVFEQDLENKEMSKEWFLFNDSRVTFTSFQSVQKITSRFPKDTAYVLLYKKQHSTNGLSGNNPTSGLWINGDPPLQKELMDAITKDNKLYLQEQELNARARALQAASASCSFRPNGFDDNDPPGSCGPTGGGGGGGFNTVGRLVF
In short: as §1

[4] = molecular target: T3, USP39 (UniProt Q53GS9)
T3 sequence (whole entry): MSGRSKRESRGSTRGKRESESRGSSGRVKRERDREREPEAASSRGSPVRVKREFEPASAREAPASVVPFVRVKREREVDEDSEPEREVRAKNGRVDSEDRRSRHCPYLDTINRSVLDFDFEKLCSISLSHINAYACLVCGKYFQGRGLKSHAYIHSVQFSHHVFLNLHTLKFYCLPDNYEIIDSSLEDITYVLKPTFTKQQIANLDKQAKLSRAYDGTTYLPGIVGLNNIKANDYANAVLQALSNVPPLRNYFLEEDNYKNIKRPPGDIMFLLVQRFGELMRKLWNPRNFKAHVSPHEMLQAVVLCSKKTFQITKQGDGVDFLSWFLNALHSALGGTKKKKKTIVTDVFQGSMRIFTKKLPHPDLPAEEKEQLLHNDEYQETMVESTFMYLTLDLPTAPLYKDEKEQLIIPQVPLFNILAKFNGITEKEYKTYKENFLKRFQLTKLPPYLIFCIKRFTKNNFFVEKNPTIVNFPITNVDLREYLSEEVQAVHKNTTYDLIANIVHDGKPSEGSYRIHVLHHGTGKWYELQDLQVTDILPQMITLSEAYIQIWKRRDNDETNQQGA
In short: as §1

[5] = molecular target: T4, USP4 (UniProt Q13107)
T4 sequence (whole entry): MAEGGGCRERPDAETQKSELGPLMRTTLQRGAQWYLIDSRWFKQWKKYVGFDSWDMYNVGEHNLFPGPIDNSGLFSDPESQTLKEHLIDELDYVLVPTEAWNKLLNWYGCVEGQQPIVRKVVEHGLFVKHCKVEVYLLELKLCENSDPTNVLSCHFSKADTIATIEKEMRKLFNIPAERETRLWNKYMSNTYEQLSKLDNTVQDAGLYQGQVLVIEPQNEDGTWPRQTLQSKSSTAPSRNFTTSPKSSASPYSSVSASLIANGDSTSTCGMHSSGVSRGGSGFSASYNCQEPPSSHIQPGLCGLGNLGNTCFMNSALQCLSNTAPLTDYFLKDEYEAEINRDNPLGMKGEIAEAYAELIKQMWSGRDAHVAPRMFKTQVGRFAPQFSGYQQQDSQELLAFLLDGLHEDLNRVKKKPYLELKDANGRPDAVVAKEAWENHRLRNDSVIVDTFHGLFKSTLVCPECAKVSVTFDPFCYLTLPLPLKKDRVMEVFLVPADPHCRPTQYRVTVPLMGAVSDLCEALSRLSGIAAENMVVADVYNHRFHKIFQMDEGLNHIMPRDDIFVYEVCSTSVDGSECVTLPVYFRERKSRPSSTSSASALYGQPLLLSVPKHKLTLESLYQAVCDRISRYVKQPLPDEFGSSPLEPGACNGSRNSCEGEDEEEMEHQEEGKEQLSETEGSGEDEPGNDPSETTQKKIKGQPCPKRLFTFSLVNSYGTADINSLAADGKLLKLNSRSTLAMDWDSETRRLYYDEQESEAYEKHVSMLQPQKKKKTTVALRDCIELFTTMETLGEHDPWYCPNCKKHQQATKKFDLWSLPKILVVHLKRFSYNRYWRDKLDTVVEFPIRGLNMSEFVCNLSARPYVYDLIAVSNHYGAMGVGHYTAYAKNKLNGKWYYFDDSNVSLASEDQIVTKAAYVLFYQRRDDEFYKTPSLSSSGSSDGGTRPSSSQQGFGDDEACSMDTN
In short: as §1

Measured: log2 ratio of Biotin-Ahx-Ub-VS probe labelling

Chain of USP34 (Q70CQ2 whole entry, the tested form may be a part): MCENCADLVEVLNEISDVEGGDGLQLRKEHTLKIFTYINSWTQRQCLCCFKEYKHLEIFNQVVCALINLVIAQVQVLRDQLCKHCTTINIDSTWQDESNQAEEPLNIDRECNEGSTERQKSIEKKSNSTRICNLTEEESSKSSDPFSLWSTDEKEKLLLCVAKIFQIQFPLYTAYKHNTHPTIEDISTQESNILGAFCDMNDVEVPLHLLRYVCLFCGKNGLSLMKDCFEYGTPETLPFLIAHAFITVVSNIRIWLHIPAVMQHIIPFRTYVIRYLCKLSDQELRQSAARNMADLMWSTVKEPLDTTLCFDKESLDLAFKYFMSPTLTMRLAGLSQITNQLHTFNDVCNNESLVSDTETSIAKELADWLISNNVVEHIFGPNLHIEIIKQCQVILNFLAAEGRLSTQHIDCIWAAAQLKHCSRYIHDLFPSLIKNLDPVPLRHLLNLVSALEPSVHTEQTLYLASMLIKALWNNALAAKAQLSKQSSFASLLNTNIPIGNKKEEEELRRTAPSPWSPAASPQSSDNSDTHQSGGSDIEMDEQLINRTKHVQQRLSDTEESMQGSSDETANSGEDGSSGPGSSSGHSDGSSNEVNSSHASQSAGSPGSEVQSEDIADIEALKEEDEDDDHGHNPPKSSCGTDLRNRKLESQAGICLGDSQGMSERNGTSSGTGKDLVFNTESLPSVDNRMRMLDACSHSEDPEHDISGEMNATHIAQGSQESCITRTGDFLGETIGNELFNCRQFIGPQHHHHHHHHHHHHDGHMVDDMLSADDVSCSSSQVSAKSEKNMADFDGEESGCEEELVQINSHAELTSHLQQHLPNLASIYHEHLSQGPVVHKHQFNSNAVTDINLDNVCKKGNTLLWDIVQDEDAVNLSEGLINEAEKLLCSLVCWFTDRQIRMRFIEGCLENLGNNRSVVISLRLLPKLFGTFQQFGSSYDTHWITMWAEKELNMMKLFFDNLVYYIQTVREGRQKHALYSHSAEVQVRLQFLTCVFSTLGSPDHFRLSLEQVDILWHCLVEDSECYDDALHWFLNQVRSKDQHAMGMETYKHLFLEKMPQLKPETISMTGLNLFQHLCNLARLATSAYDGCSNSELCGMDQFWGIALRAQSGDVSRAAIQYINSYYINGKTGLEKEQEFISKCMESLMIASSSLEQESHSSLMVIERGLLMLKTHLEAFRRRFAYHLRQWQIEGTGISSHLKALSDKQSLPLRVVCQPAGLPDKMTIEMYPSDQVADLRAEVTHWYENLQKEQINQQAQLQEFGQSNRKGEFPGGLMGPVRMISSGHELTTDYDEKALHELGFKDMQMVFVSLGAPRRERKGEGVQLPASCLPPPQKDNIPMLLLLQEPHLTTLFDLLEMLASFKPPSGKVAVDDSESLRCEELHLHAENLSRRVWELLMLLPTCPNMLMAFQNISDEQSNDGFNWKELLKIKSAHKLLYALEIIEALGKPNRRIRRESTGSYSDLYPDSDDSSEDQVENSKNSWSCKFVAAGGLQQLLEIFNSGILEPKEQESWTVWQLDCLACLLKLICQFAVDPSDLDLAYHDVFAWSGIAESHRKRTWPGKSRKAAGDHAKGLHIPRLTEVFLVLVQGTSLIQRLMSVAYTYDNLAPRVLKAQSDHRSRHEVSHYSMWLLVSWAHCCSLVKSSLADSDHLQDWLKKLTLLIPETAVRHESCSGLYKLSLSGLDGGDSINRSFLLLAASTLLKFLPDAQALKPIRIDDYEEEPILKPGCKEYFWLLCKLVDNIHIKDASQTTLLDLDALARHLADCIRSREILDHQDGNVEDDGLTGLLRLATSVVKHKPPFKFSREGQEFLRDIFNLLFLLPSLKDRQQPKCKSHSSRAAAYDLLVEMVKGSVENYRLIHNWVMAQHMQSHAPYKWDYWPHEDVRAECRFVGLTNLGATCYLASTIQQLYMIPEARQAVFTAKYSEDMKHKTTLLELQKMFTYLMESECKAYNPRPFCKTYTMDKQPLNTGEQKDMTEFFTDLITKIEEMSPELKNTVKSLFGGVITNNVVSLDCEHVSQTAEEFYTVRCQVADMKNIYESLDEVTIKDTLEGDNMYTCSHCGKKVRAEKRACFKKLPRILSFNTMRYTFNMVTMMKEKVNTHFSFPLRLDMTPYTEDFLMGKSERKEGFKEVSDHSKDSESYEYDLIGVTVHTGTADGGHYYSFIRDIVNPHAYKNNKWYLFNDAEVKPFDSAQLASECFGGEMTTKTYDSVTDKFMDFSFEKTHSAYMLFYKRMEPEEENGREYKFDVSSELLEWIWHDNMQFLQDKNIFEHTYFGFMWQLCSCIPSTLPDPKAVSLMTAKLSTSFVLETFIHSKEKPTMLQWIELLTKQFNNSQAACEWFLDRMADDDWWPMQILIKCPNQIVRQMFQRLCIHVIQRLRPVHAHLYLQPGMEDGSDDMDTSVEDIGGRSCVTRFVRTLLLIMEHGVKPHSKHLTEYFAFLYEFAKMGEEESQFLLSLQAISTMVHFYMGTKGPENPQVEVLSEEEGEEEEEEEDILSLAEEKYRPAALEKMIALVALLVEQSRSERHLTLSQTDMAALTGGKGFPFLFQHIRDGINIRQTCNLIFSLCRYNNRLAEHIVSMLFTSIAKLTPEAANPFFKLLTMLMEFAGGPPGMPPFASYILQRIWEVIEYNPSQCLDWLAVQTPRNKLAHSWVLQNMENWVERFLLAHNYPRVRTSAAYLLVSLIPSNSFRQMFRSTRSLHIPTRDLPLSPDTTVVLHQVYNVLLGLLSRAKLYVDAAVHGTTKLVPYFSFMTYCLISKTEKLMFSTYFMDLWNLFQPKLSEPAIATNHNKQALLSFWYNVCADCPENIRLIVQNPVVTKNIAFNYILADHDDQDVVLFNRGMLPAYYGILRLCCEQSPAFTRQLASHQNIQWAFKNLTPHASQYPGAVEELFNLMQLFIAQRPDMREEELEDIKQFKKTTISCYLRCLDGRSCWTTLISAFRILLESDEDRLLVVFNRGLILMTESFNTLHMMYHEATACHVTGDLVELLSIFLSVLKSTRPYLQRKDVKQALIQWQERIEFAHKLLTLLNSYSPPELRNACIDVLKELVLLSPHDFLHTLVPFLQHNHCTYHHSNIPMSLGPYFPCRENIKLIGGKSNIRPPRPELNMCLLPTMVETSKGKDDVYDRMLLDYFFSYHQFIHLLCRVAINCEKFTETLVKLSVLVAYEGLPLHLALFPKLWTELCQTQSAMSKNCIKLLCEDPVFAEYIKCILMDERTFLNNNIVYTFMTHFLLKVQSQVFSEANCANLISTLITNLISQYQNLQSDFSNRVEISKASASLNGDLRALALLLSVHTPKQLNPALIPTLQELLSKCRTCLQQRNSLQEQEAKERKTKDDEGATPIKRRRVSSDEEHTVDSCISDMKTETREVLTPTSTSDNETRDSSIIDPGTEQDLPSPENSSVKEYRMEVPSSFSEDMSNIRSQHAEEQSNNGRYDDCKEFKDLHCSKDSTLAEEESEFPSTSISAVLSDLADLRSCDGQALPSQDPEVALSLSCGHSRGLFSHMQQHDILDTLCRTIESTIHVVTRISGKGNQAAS

Cc1ncsc1CCNC(=O)CCl
inactive: [1] 0.121 | [2] -0.151 | [3] 0.14 | [4] -0.101 | [5] 0.244
